# In the supplement of paper PMC6555819:
# How the values were obtained:
# Test in all cases: PBM binding z-score (relative to random genomic background probes); higher = stronger binding; sequences stand for … in GC…GCGATTGACAGCGTAGAATGAAGG
# [1] = system: FXR:RXRa (NR concentration 270 nM, RXRa partner concentration 90 nM)
# Method in brief: (§1)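 For binding z-scores, the reference was random background probes on custom Agilent 4×180K protein-binding microarrays. These arrays were incubated 1 h with ligand-free nuclear receptor dimers in PBS pH 7.4, 2% milk, 0.02% Triton X-100, 1 mM DTT, 0.2 mg/mL BSA and 0.4 mg/ml salmon testes DNA. Fluorescence was scanned after antibody detection of each partner (one per run) and regression-normalized.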
# [2] = system: LXRa:RXRa (NR concentration 270 nM, RXRa partner concentration 90 nM)
# Method in brief: as §1
# [3] = system: LXRa homodimer (NR concentration 270 nM)
# Method in brief: as §1
# [4] = system: LXRb:RXRa (NR concentration 270 nM, RXRa partner concentration 90 nM)
# Method in brief: as §1
# [5] = system: LXRb homodimer (NR concentration 270 nM)
# Method in brief: as §1
# [6] = system: PPARa:RXRa (NR concentration 270 nM, RXRa partner concentration 90 nM)
# Method in brief: as §1
# [7] = system: PPARg:RXRa (NR concentration 180 nM, RXRa partner concentration 90 nM)
# Method in brief: as §1
# [8] = system: PPARg:RXRa 270nM:90nM, anti-RXR (NR concentration 270 nM, RXRa partner concentration 90 nM)
# Method in brief: as §1
# [9] = system: PPARg:RXRa 30nM:10nM, anti-RXR (NR concentration 30 nM, RXRa partner concentration 10 nM)
# Method in brief: as §1
# [10] = system: PPARg:RXRa 90nM:30nM, anti-RXR (NR concentration 90 nM, RXRa partner concentration 30 nM)
# Method in brief: as §1
Sequence,PBM binding z-score [1],PBM binding z-score [2],PBM binding z-score [3],PBM binding z-score [4],PBM binding z-score [5],PBM binding z-score [6],PBM binding z-score [7],PBM binding z-score [8],PBM binding z-score [9],PBM binding z-score [10]
TCTTTTAGATCAGCAGGTTAAGAAAGCTGGCCAA,0.304,0.549,-0.247,0.44,0.139,0.889,-0.5,1.65,3.33,2.36
CAAACTAGGTCAAGACGTCAAAGTCCGCTTCCCG,3.84,2.6,0.426,1.79,0.329,4.81,7.43,6.72,4.47,6.25
CGTCCAAGGTTAGAGAGGTCAGTGAATGCCGAGT,2.67,3.01,1.94,2.48,-0.312,3.11,0.589,1.66,-0.029,0.655
GCATATAGGTAATACAATGTGAAAGTCCGATTGT,0.12,-0.102,0.125,-0.0369,-0.0471,0.701,1.29,0.561,0.448,0.672
ATCTCTAGGTAGCAAGTTCAGTGAAAGAGAGGAC,0.337,0.333,0.238,0.0819,0.153,0.475,0.327,0.887,0.0265,0.756
TGTCATAGTTCAAAGGTAACGTAAGTATCCACAC,4.03,4.22,1.04,2.89,0.786,4.17,5.59,5.56,2.89,4.8
CAAACTAGGTCACTGAGGTCAAAGTCCGTGCGTA,6.44,5.9,5.56,5.66,1.56,6.2,9.39,7.91,5.72,7.61
TCAATTAGTTGAAGGGCAACCGACGAGTCCGTTT,0.718,0.5,0.203,0.456,-0.169,0.684,0.142,2.03,3.38,2.61
TAACCAAGGTGAAGGTCGTTGATCCCTCTGTAGA,2.07,2.07,0.0328,1.66,-0.394,2.58,3.03,3.53,2.15,4.01
ATATCTAGGTTAAGGGTCATTCAGGTTGGTTCGC,5.3,5.06,3.85,4.75,2.55,6.83,11.7,10.3,10.8,12.4
CCTACTAGGCCAAAAAGGTCATTGATGCCGATAA,3.79,4.67,3.6,4.54,0.985,4.84,3.56,4.24,1.54,3.67
